In PubChem BioAssay (NCATS):
Where “and” joins values, the source holds several entries; their conditions need not be identical. Identical values can stand only once. Records with an inconclusive call do not appear. Calls of active or inactive are those of the source.

test system: not listed separately; test: qHTS assay for small molecule antagonists of retinoid X receptor alpha signaling (AID 588546; active = well fitted inhibition curve with a large enough effect in the signal ratio, with a control signal flat, not every such curve was filed as active; the % refers to the signal ratio; also: potency is read from the fitted curve at half-maximal effect;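 as to max response: cells stimulated with 9-cis-retinoic acid as agonist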); settings: HEK293T RXRa-UAS-bla, beta-lactamase ratio, antagonist mode; measured here: W530 green channel, cytotoxicity proxy
How it was run: (§1)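 Beta-lactamase reporter inhibition, read as CCF4 fluorescence ratio (ex 405, em 460/530 nm) after 2 h at RT. HEK293T UAS-bla cells, 2500/well, were stimulated with 9-cis-RA at 500 or 100 nM final alongside test compound for 18 h at 37 C.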
% is scaled to controls: 0 for no effect and ±100 for the full control effect.

| Compound | max response |
| --- | --- |
| CC(C)CCCCCCCCCCCCCCC(=O)O | -12.3% |
| CCCCCCCCCCCCc1ccccc1 | -16.5% |
| C=CCOc1nc(OCC=C)nc(OCC=C)n1 | -8.71% |
| CCOC(=O)c1ccccc1C | -9.25% |
| CCCCCCCCCCCC[N+](C)(C)C | 5.9% |
| CCCC/C=C\CCCCCCCCCC=O | -13.9% |
| CCCCCCCCCCCCN | -2.37% |
| CCC(O)OCCCOC (configuration not stated) | -12.7% |
| C=CCCCCCCCCCC | -3.33% |
| CCCCCCCCCCCCCCC | -8.06% |
| CC(C)(N=C=O)c1cccc(C(C)(C)N=C=O)c1 | -4.03% |
| CC(C)C(=O)OC(=O)C(C)C | -12.1% |
| CC1=CC(=O)CC(C)(C)C1 | -3.41% |
| CCCCCCCC/C=C\CCCCCCCCO | 0.0391% |
| CCCCCCCC[Si](OCC)(OCC)OCC | -6.97% |
| CCCCCCCCCCCCCCCO | -3.46% |

| Compound | max response |
| --- | --- |
| COc1cc(Cl)c(OC)cc1N | 1.78% |
| Cc1ccc(C(C)(C)C)c(O)c1 | -16% |
| O=C(O)CCCCCCC(=O)O | -8.49% |
| CC(C)CCCCOC(=O)c1ccccc1C(=O)OCCCCC(C)C | -6.23% |
| COC(OC)(C(=O)c1ccccc1)c1ccccc1 | -15.2% |
| COC(=O)CCSCCC(=O)OC | -8.85% |
| CC(C)(C)[C@H](O)[C@H](Cc1ccc(Cl)cc1)n1cncn1 | 9.09% |
| COCCOCCOCCOC | 0.474% |
| CCOCCOCCOC(C)=O | -12.8% |
| CCOCCOCCOCC | -7.04% |
| CCOc1ccc(NC(=O)OC(C)C)cc1OCC | -3.73% |
| CCCCCCC(C)(C)S | -14.4% |
| CC(C)Nc1nc(N)nc(Cl)n1 | -2.6% and -6.07% |
| CCC(C)OC(=O)N1CCCCC1CCO (configuration not stated) | -13% |
| CCCCCCCCCC(=O)OC | -11.2% |

target: Retinoic acid receptor RXR-alpha (Homo sapiens) (UniProt P19793); test: as above; settings: HEK293T RXRa-UAS-bla, beta-lactamase ratio, antagonist mode
Sequence (P19793 whole entry, looked up): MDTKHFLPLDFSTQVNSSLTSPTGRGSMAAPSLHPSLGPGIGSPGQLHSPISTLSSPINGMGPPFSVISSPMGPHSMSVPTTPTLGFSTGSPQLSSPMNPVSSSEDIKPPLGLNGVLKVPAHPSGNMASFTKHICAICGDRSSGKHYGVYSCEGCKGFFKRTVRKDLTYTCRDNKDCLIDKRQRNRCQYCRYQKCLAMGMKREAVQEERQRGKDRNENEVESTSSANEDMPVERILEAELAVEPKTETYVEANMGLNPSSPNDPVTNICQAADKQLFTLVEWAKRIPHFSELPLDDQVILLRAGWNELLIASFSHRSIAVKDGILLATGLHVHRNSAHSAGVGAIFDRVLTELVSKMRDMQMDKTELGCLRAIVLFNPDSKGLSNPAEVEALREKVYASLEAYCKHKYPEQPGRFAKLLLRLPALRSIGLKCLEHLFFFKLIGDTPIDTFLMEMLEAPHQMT
How it was run: as §1

| Compound | max response | Potency |
| --- | --- | --- |
| CC(C)CCCCCCCCCCCCCCC(=O)O | -25.1% (inactive) |  |
| CCCCCCCCCCCCc1ccccc1 | 3.12% (inactive) |  |
| C=CCOc1nc(OCC=C)nc(OCC=C)n1 | 0.817% (inactive) |  |
| CCOC(=O)c1ccccc1C | 1.73% (inactive) |  |
| CCCCCCCCCCCC[N+](C)(C)C |  | 17.8 µM (active) |
| CCCC/C=C\CCCCCCCCCC=O | 6.53% (inactive) |  |
| CCCCCCCCCCCCN | 5.24% (inactive) |  |
| CCC(O)OCCCOC (configuration not stated) | 5.03% (inactive) |  |
| C=CCCCCCCCCCC | 2.09% (inactive) |  |
| CCCCCCCCCCCCCCC | -6.6% (inactive) |  |
| CC(C)(N=C=O)c1cccc(C(C)(C)N=C=O)c1 | -29.1% (inactive) |  |
| CC(C)C(=O)OC(=O)C(C)C | -4.54% (inactive) |  |
| CC1=CC(=O)CC(C)(C)C1 | -18.4% (inactive) |  |
| CCCCCCCC/C=C\CCCCCCCCO | 6.68% (inactive) |  |
| CCCCCCCC[Si](OCC)(OCC)OCC | -6.63% (inactive) |  |
| CCCCCCCCCCCCCCCO | -24% (inactive) |  |

| Compound | max response | Potency |
| --- | --- | --- |
| COc1cc(Cl)c(OC)cc1N | -0.61% (inactive) |  |
| Cc1ccc(C(C)(C)C)c(O)c1 | -3.16% (inactive) |  |
| O=C(O)CCCCCCC(=O)O | 2.98% (inactive) |  |
| CC(C)CCCCOC(=O)c1ccccc1C(=O)OCCCCC(C)C | -8.08% (inactive) |  |
| COC(OC)(C(=O)c1ccccc1)c1ccccc1 | -6.2% (inactive) |  |
| COC(=O)CCSCCC(=O)OC | -2.91% (inactive) |  |
| CC(C)(C)[C@H](O)[C@H](Cc1ccc(Cl)cc1)n1cncn1 | -30.2% (inactive) |  |
| COCCOCCOCCOC | 2.59% (inactive) |  |
| CCOCCOCCOC(C)=O | 7.1% (inactive) |  |
| CCOCCOCCOCC | -12.1% (inactive) |  |
| CCOc1ccc(NC(=O)OC(C)C)cc1OCC | -21.6% (inactive) |  |
| CCCCCCC(C)(C)S | 4.42% (inactive) |  |
| CC(C)Nc1nc(N)nc(Cl)n1 | -9.99% (inactive) and -17.3% (inactive) |  |
| CCC(C)OC(=O)N1CCCCC1CCO (configuration not stated) | 3.95% (inactive) |  |
| CCCCCCCCCC(=O)OC | 2.82% (inactive) |  |

target: Thyroid hormone receptor beta (Homo sapiens) (UniProt P10828); test: qHTS assay for small molecule antagonists of thyroid hormone receptor beta signaling (AID 588547; active = well fitted inhibition curve with a large enough effect in the signal ratio, with a control signal flat, not every such curve was filed as active; the % refers to the signal ratio;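 also: cells stimulated with 0.4 nM T3 agonist during compound exposure; series mostly up to about 77 µM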); settings: TR-UAS-bla HEK293, beta-lactamase ratio, antagonist mode, 18 h
Sequence (P10828 whole entry, looked up): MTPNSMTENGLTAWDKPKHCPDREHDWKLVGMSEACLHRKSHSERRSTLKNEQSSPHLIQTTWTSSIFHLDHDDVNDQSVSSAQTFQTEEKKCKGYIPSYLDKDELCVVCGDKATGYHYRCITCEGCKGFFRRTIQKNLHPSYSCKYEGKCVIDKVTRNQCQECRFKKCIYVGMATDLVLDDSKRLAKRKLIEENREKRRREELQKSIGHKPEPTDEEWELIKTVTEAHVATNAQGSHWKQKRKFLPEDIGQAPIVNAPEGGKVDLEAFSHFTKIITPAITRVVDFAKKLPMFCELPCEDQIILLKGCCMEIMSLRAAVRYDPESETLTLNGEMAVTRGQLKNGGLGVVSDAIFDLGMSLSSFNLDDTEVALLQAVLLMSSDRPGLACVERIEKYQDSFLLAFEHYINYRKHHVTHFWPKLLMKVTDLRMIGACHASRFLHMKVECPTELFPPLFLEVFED
How it was run: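 Inhibition of T3-driven (0.4nM final) beta-lactamase reporter activity was measured over 0.59 nM to 92 uM compound after 18 h at 37 C. The cells were GripTite HEK293 TR-UAS-bla in charcoal/dextran-stripped serum, with CCF4 ratio read-out and IC50 from Hill fits.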

| Compound | activity change % (negative = inhibition) |
| --- | --- |
| C=CCOc1nc(OCC=C)nc(OCC=C)n1 | 11.9% (inactive) |
| CCOC(=O)c1ccccc1C | -2.99% (inactive) |
| CCCCCCCCCCCCN | -7.43% (inactive) |
| CCC(O)OCCCOC (configuration not stated) | -6.47% (inactive) |
| CCCCCCCCCCCCCCC | 5.8% (inactive) |
| Oc1ccc(C(c2ccc(O)cc2)C(Cl)(Cl)Cl)cc1 | -14.4% (inactive) |
| CC(C)(N=C=O)c1cccc(C(C)(C)N=C=O)c1 | -9.67% (inactive) |
| CC(C)C(=O)OC(=O)C(C)C | 8.71% (inactive) |
| CC1=CC(=O)CC(C)(C)C1 | 1.58% (inactive) |
| CCCCCCCC/C=C\CCCCCCCCO | -5.71% (inactive) |
| CCCCCCCC[Si](OCC)(OCC)OCC | 3.89% (inactive) |
| CCCCCCCCCCCCCCCO | 4.44% (inactive) |
| O=S(=O)(O)c1cc(S(=O)(=O)O)c2c(N=Nc3ccccc3)c(O)ccc2c1 | -8.36% (inactive) |
| CC(COc1ccc(C(C)(C)C)cc1)OS(=O)OCCCl (configuration not stated) | -14.9% (inactive) |
| COC(OC)(C(=O)c1ccccc1)c1ccccc1 | -4.01% (inactive) |
| CC(C)C[C@H](NC(=O)OCC1c2ccccc2-c2ccccc21)C(=O)O | -4.45% (inactive) |
| CC(C)(C)[C@H](O)[C@H](Cc1ccc(Cl)cc1)n1cncn1 | -7.84% (inactive) and -5.42% (inactive) |
| CCOC(=O)[C@H](C)Oc1ccc(Oc2nc3ccc(Cl)cc3o2)cc1 | -0.0371% (inactive) |
| COCCOCCOCCOC | 2.02% (inactive) |
| CCCCCCC(O)CCCCCCCCCCC(=O)O (configuration not stated) | -5.14% (inactive) |
| CCOCCOCCOC(C)=O | 14% (inactive) |
| CCOCCOCCOCC | -11.8% (inactive) |
| CCOc1ccc(NC(=O)OC(C)C)cc1OCC | -11% (inactive) |
| CC(C)Nc1nc(N)nc(Cl)n1 | -8.47% (inactive) and 11% (inactive) |
| CCC(C)OC(=O)N1CCCCC1CCO (configuration not stated) | -6.45% (inactive) |
